Bioassay records (PubChem BioAssay)
In the library only some 19% were active in any assay of this set; here they are far more common.
KB-V1 MDR tox – kills drug-selected multidrug resistant KB-V1 cells | KB-V1 MDR cells viability, CellTiter-Glo, 72 h | Potency, µM (titrated, usually from 46.1 µM), hits mostly cytotoxic | 400,000 tested, 3.4% active; also: nearly all actives have a fitted effect of over 60% in size
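KB-V1 cells (P-gp-expressing MDR subline of KB-3-1) in phenol-red-free DMEM with 10% FBS were exposed to library compounds over a concentration series for 72 h at 37 degrees C. Viability read by CellTiter-Glo luminescence; concentration-effect curves fitted after normalization.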
DT40 TDP1 CPT – growth inhibition of DT40 Tdp1-/-;hTDP1 cells with camptothecin (screen for TDP1 inhibitors). chicken DT40 Tdp1-/-;hTDP1 cells + 20 nM CPT, ATP luminescence, 48 h. Potency, µM (doses to about 46.2 µM), without a hit: top-dose activity change, negative = growth inhibition, usual class: inhibitors. 420,000 tested, 12% active. AID 686979; also: nearly all actives have a fitted effect of over 55% in size
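Chicken DT40 Tdp1-/- cells complemented with human TDP1, 400 cells/well, exposed to compounds plus 20 nM camptothecin for at least 48 h at 37 C; viability read as ATP content by CellTiter-Glo luminescence.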
HT1080 IDH1KD tx – HT-1080 IDH1 knockdown cell toxicity (counter line); HT-1080 IDH1 knockdown viability, ATP luminescence, 48 h; Potency, µM (highest dose often 46.1 µM), for the others: at the top dose activity, negative = toxicity, actives largely listed as cytotoxic; 360,000 tested, 2% active; AID 686971;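 also: 0% = DMSO wells and -100% = cell-free medium wells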
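HT-1080-IDH1KD cells (IDH1 knocked down), 750/well in RPMI with 5% FBS, treated with compound 48 h at 37 degrees C. Viability by CellTiter-Glo luminescence, normalised to DMSO and no-cell wells; concentration-response curves classed.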
HT1080-NT tox – kills 2HG-producing HT-1080-NT fibrosarcoma cells. AID 686970. Potency, µM (highest dose often 46.1 µM), for the others: at the highest dose activity, negative = less viability, actives largely listed as cytotoxic. HT-1080-NT fibrosarcoma viability, CellTiter-Glo ATP luminescence, 48 h. 360,000 tested, 1.6% active;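 also: NT is the 2HG producing partner of a matched IDH1 knockdown line; 0% = DMSO-treated cells and -100% = media-only wells without cells; nearly all actives have a fitted effect of over 55% in size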
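750 cells/well, RPMI + 5% FBS; 2 h settle, compound pin-transfer, 48 h at 37 degrees C. CellTiter-Glo 10 min RT, luminescence. Normalized to DMSO and media-only wells.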
KB-3-1 tox – KB-3-1 parental cell cytotoxicity. KB-3-1 viability, CellTiter-Glo ATP luminescence, 72 h. Potency, µM (series often up to 46.1 µM), most hits filed as cytotoxic. 400,000 tested, 1.4% active. AID 1347075; also: nearly all actives have a fitted effect of over 60% in size
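Cytotoxicity measured as CellTiter-Glo luminescence after 72 h at 37 C. Compound titrations were pinned onto drug-naive KB-3-1 parental adenocarcinoma cells grown in DMEM with 10% FBS, and normalized data fitted to concentration-response curves.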
TDP1 cell noCPT – qHTS for Inhibitors of human tyrosyl-DNA phosphodiesterase 1 (TDP1): qHTS in cells in absence of CPT | AID 686978, 2013 | 420,000 tested, 15% active | Potency, µM (top dose mostly 46.2 µM), for the others: at the highest dose activity change, negative = growth inhibition, most hits filed as inhibitors | DT40 Tdp1-/- hTDP1 cells, no CPT, ATP luminescence, 48 h; also: nearly all actives have a fitted effect of over 55% in size
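Growth kinetics read by CellTiter-Glo luminescence after ≥48 hr at 37 °C. Cells: DT40 Tdp1-/- stably carrying human TDP1, 400 per well, compound exposure in the absence of CPT (DMSO vehicle).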
* = called active by the depositor; i = inactive; ? = inconclusive; nt = no result shown; ! = not active in a repeat; [ ] = another dose, or the depositor's remark. Calls follow the shape of the dose curve; as a rule, active = well fitted curve in the direction sought with a large enough effect; inconclusive = small, poorly fitted or top-dose-only effect, or another doubt; inactive = no such curve, though single readings can be large; an effect the other way counts as inactive or inconclusive. Unless noted, % is scaled to controls: 0 for no effect and ±100 for the full control effect; potency is read from the fitted curve at half-maximal effect.

SMILES	KB-V1 MDR tox	DT40 TDP1 CPT	HT1080 IDH1KD tx	HT1080-NT tox	KB-3-1 tox	TDP1 cell noCPT
CC(C)N(C(=O)c1ccc(Cc2cn(C)c3ccccc23)nc1)C(C)C	i	?	-8%	-5%	i	?
COc1ccc(C(=O)Nc2ccc(N3CCN(Cc4ccccc4)CC3)cc2)cc1	i	-14%	16%	-1%	i	-17%
Cc1ccc(-n2ncc3c(N4CCCCC4)ncnc32)cc1Cl	?	-19%	nt	nt	i	?
Cc1nc2c(C)cccc2cc1C(=O)N/N=C/c1ccc(N(C)C)cc1	?	5.8µM*	?	?	i	12µM*
COc1ccc(Cl)cc1NC(=O)CC(=O)Nc1cc(Cl)ccc1OC	i	-2%	?	-20%	i	-29%
COc1cccc(Cc2nc3ccccc3nc2SCC(=O)NCCc2ccccc2)c1	i	18µM*	nt	nt	i	18µM*
Cc1ccc(NC(=S)NC2CCSc3ccccc32)cc1C (stereo unspecified)	i	16µM*	-10%	-19%	?	?
COc1ccc(-c2nnc3ccc(SC)nn23)cc1	15µM*	?	?	-3%	i	?
O=C(COC(=O)c1cc(S(=O)(=O)N2CCCC2)ccc1O)NCCc1ccccc1	i	4%	0%	1%	i	-22%
c1ccc(COc2ncnc3c2ncn3CCCNCC(c2ccccc2)c2ccccc2)cc1	?	26µM*	?	16µM*	?	16µM*
CCCCOc1ccc(C2=NC(c3cccs3)=Nc3ccc(CC)cc3N2)cc1	i	21µM*	nt	nt	i	?
CCc1nnc2n1N=C(c1ccc(OC)cc1)CS2	16µM*	-2%	?	?	23µM*	-29%
Cc1cc(NC(=O)c2ccc(F)cc2)n(C)n1	i	9%	-3%	-2%	i	-14%
CCOc1ccc2nnc(-c3ccc(Br)cc3)n2n1	?	?	-1%	6%	i	15µM*
COc1ccc(N2CCN(C(=O)C3CCN(S(=O)(=O)N4CCOCC4)CC3)CC2)cc1	i	?	-3%	-6%	i	13µM*
COc1ccc(N(CC(=O)NC2CCCC2)C(=O)Cn2nnc(-c3ccc(F)cc3)n2)cc1OC	i	-16%	0%	-4%	i	-14%
CSc1c2c(nc3ncnn13)CCC2	i	17%	18%	8%	i	0%
CCOC(=O)c1sc2ccc(S(=O)(=O)N3CC(C)CC(C)C3)cc2c1N (stereo unspecified)	?	?	5%	-10%	i	13µM*
COCCN(Cc1ccco1)C(=O)c1cc2c(Cl)nc3ccc(C)cc3c2s1	i	?	nt	nt	i	?
CN(C(=O)c1ccc(NC(=O)Cc2ccc(NC(=O)C3CCCN(S(=O)(=O)c4cccc([N+](=O)[O-])c4)C3)cc2)cc1)C1CCCC1 (stereo unspecified)	i	-14%	1%	1%	i	-26%
COc1ccc(NC(=O)C2CCCCN2S(=O)(=O)c2ccc(F)cc2)cc1 (stereo unspecified)	i	?	?	3%	i	-8%
CCOC(=O)C1CCN(S(=O)(=O)c2ccc3c(c2)CCCN3C(C)=O)CC1	i	-6%	-5%	2%	i	-18%
Cc1ccc(NC(=O)Cc2ccsc2)cc1Cl	i	?	0%	9%	i	-29%
COc1ccc(NC(=O)NCCn2nnc3cc(S(=O)(=O)N(C)C)ccc32)cc1	i	10%	nt	nt	i	22%
CCOC(=O)c1ccccc1NC(=O)N(C)CCc1c(C)nn(CC)c1C	i	21µM*	nt	nt	i	16µM*
SMILES	KB-V1 MDR tox	DT40 TDP1 CPT	HT1080 IDH1KD tx	HT1080-NT tox	KB-3-1 tox	TDP1 cell noCPT
Cc1cccc(Oc2cc(N)cc([N+](=O)[O-])c2)c1	i	?	11%	3%	i	-27%
CC1CCCCC1NC(=O)c1ccc(NC2=NC3CS(=O)(=O)CC3S2)cc1 (stereo unspecified)	?	-8%	-7%	-7%	i	7%
COc1cc(C2(c3ccc(O)c(OC)c3)C(=O)Nc3c(C)cc(Br)cc32)ccc1O	i	2%	?	?	i	0%
CCOCCc1nn2c(=O)cc(COC(=O)Cc3ccccc3)nc2s1	i	4%	nt	nt	i	-8%
CN1CCN(S(=O)(=O)c2ccc(Br)c3ccccc23)CC1	i	-22%	-14%	-7%	i	2%
CC(C)N(C(=O)N1CCC(c2nc(-c3ccncc3)no2)CC1)C(C)C	10µM*	?	-24%	-16%	?	18µM*
COc1cc(/C=C/C(=O)Nc2ccc(N3CCCCC3)c(S(=O)(=O)Nc3ccccc3Cl)c2)cc(OC)c1OC	i	?	25%	5%	i	2.6µM*
COc1ccc(CCn2c(=S)[nH]c3cc(C(=O)N4CCOCC4)ccc3c2=O)cc1OC	?	?	-15%	-19%	i	18µM*
O=C(Nc1cccc(NC(=O)c2cccs2)c1)c1ccc(Br)o1	i	-25%	-7%	2%	i	21µM*
O=C(NCCC(=O)N1CCN(c2cccc(Cl)c2)CC1)c1ccc(Br)cc1	23µM*	?	?	-3%	i	?
O=C(CCl)N(Cc1ccccc1)c1ccccc1	i	5.2µM*	16µM*	10µM*	?	5.8µM*
Cc1c(Cl)cccc1NC(=O)CSC(N)=O	i	21µM*	8%	0%	i	16µM*
COc1ccc(C(C)=O)cc1CN1C(=O)C(C)ON=C1c1cccc(C(F)(F)F)c1 (stereo unspecified)	?	?	3%	7%	i	16µM*
Nc1ncnc2c1ncn2[C@@H]1O[C@H](CNCc2cccc(C#Cc3ccccc3)c2)[C@@H](O)[C@H]1O	i	15µM*	-1%	-1%	i	?
